We go through five compounds from PubChem BioAssay (NCATS).

Experiment [1] in a line: Cell Viability - LYMP2-022 (AID 987).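 Further: 0% = DMSO alone and full effect = tetraoctylammonium bromide at 92 µM; nearly all actives have a fitted effect of over 55% in size.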 The method in brief: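 Human lymphoblastoid cells, 2500/well, preincubated 5 hr at 37 C, then exposed to compounds over a concentration range for 24 hr at 37 C in complete medium. Viability read as intracellular ATP by CellTiter-Glo luminescence after 30 min at room temperature; AC50 from Hill fits.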
The nature of experiment [2]: Cell Viability - LYMP2-024 (AID 988).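 Further: plate controls were DMSO only for no effect and 92 µM tetraoctylammonium bromide for full effect; nearly all actives have a fitted effect of over 60% in size.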 The method in brief:
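Human lymphoblastoid cells (2500/well) in complete medium were preincubated 5 hr at 37 C, then exposed to compounds for 24 hr at 37 C. Intracellular ATP was read by CellTiter-Glo luminescence; AC50 from Hill-equation fits of concentration-response data.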

Experiment [3] can be described thus: Cell Viability - LYMP2-026 (AID 989). Further: on the % scale 0 is the no-effect control and ±100 the full control effect; nearly all actives have a fitted effect of over 50% in size. The method in brief: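 Human lymphoblastoid cells (2500/well) in complete medium were preincubated 5 hr at 37 C, then exposed to compounds for 24 hr at 37 C. Cellular ATP was read by CellTiter-Glo luminescence; AC50 from Hill-equation fits of concentration-response data.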
Experiment [4] is described as follows: qHTS for differential inhibitors of proliferation of Plasmodium falciparum line 7G8 (AID 1815;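 further: potency means the concentration at half of the fitted maximal effect; parasite growth measured after three days of incubation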). (In qHTS, concentration-response curves come from the screen itself.)
Experiment [5] is described as follows: qHTS for differential inhibitors of proliferation of Plasmodium falciparum line GB4 (AID 1816).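 Further: potency means the concentration at half of the fitted maximal effect; parasite growth measured after 72 h incubation.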 Conditions: Potency: Plasmodium falciparum GB4 proliferation inhibition.
Experiment [6] is described as follows: qHTS for differential inhibitors of proliferation of Plasmodium falciparum line W2 (AID 1883).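 Further: potency means the concentration at half of the fitted maximal effect; parasites grown with compound for 72 h before lysis and staining.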 Conditions: Potency: Plasmodium falciparum W2 proliferation inhibition.
A short description of experiment [7]: Validation screen for small molecules that induce genotoxicity in human embryonic kidney (HEK293T) cells expressing luciferase-tagged ELG1 (AID 493106). Further: 0% is about no effect. The method in brief:
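HEK293T cells expressing luciferase-tagged ELG1 were exposed to compound or DMSO vehicle for 16 hr at 37 °C, 5% CO2. Genotoxic stress raises ELG1 levels, so increased luciferase signal after ONE-Glo addition and 30 min at room temperature marks hits.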

A short description of experiment [8]: qHTS assay for small molecule agonists of the antioxidant response element (ARE) signaling pathway (AID 651741; active means well fitted activation curve with a large enough effect in the signal ratio; the % refers to the signal ratio; further: potency means the concentration at half of the fitted maximal effect). A digest of the protocol: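 ARE-bla HepG2 cells (beta-lactamase reporter under ARE control) were plated at 2,000 cells/well, preincubated 5 h at 37 C/5% CO2, then treated with DMSO-dissolved compounds for 16 h at 37 C; LiveBLAzer B/G FRET substrate added, fluorescence read after 2 h at room temperature.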

Experiment [9] can be described thus: qHTS assay to identify small molecules that stimulate interleukin-8 (IL-8) secretion (AID 651758; active means well fitted activation curve with a large enough effect in the signal ratio; the % refers to the signal ratio; further: 0% is about no effect). A digest of the protocol: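 THP-1, 2000 cells/well; cpd 16 h, 37 C; add cryptate + XL665 anti-IL-8 Abs; RT 1-3 h; TR-FRET read.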
A short description of experiment [10]: Cell Viability qHTS for small molecule stabilizers of the endoplasmic reticulum resident proteome (AID 1508629).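 Further: human SH-SY5Y neuroblastoma cells carrying the GLuc-SERCaMP reporter; compound exposure about 46 h in total before the viability read; on the % scale 0 is the no-effect control and ±100 the full control effect.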 Conditions: cell viability counter-screen, 100 nM thapsigargin for final 4 h.
Experiment [11] can be described thus: qHTS Assay for Identification of Small Molecule Antagonists for Thrombopoietin (TPO) Signaling Pathway (AID 918). Further: potency means the concentration at half of the fitted maximal effect; nearly all actives have a fitted effect of over 60% in size. Conditions: TPO-dependent cell signaling reporter, antagonist mode. A digest of the protocol: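 Murine Ba/F3 cells stably expressing human TPO receptor and a Glycoprotein IIb promoter–luciferase reporter were IL-3-starved overnight, treated with compounds plus TPO (26 pM final, its EC50) for 24 hrs at 37 C, then read by luminescence.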

The nature of experiment [12]: Confirmation and Secondary Assay for Modulators of Hemoglobin Beta Chain Splicing at IVS2 654 locus (AID 910).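 Further: per-well total GFP intensity by laser scanning cytometry after 2-day treatment; % of control where 0% means no effect.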 A digest of the protocol: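 HeLa cells stably carrying EGFP interrupted by mutant beta-globin IVS2-654 intron (CMV-driven) were treated with compound for 2 days at 37C; corrected splicing was scored as total peak GFP intensity per well (488 nm excitation, 500-520 nm emission).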

Experiment [13] can be described thus: Confirmation and Secondary Assay for Modulators of Hemoglobin Beta Chain Splicing at IVS2 705 locus (AID 930).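 Further: HeLa cells stably expressing the EGFP-705 splicing reporter; series mostly up to about 46 µM; % of control where 0% means no effect.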 The method in brief: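 Restored EGFP fluorescence after 2-day compound exposure reports splicing correction in IVS2-705 EGFP reporter HeLa cells; positive control was 500 nM splice-blocking PNA oligo. Signal measured as well total peak GFP intensity (488 nm excitation).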

Values without a mark were called inactive. Results filed as inconclusive are left out. Active and inactive are the calls of the source. Unless noted, the call rests on the fitted dose curve; in most records, active means well fitted curve in the direction sought with a large enough effect; inconclusive means small, poorly fitted or top-dose-only effect, or another doubt; inactive means no such curve, though single readings can be large; an effect the other way counts as inactive or inconclusive.

For `Cc1ccccc1O`, the outcome in experiment [1], in [2] and in [3] was inactive.

On to `CC(=O)[C@H]1CC[C@H]2[C@@H]3CCC4=CC(=O)CC[C@]4(C)[C@H]3CC[C@]12C`, for which the Potency in experiment [4] is 8.91 µM (active); in experiment [5], 12.6 µM (active); in experiment [6] it was 7.94 µM (active); in [8], 37.6 µM (active). For the same compound, in experiment [7], the call was inactive. Besides, in experiment [9], the Potency entry was “inactive”.

With `CC(C)(O)C1OC2CCC3(C)C(O)(CCC4Cc5c([nH]c6ccccc56)C43C)C2=CC1=O` (stereo not drawn), the max response in experiment [10] was 28.4%.

Regarding `CC(C)COC(=O)OCN1C(=O)CN(CCN2CC(=O)N(COC(=O)OCC(C)C)C(=O)C2)CC1=O`, the Potency in [11] is 0.251 µM (active).

In the case of `O=c1ccc2c(O)c3ccoc3cc2o1`, the Potency result in experiment [12] is “inactive”. Moreover, the call in experiment [13] was inactive.
